Source: PubChem BioAssay (National Center for Advancing Translational Sciences (NCATS))
TRHR PAM: allosteric enhancers of human TRH receptor | P34981 | TRHR cells, fluo-8 calcium fluorescence, EC20 TRH enhancement | enhancement, % at 2 µM | hit rate 0.66% among 360,000 | AID 493056; in the data active means enhancement above about 30%
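TRHR-expressing cells loaded with fluo-8 calcium dye were read kinetically (ex 480/em 530) during compound addition, then stimulated with an EC20 of TRH (10 nM final). Enhancement of the Gq-mediated intracellular calcium response was scored.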
D1 antagonist: blocks dopamine activation of the human D1 receptor. P21728. HEK293 TREx D1 cells, calcium flux, dopamine EC80; active compounds read low. activity change, negative = inhibition, % at 10 µM. hit rate 3.2% among 360,000; in the data active means activity change below about -30%
Target sequence (P21728 whole entry, looked up): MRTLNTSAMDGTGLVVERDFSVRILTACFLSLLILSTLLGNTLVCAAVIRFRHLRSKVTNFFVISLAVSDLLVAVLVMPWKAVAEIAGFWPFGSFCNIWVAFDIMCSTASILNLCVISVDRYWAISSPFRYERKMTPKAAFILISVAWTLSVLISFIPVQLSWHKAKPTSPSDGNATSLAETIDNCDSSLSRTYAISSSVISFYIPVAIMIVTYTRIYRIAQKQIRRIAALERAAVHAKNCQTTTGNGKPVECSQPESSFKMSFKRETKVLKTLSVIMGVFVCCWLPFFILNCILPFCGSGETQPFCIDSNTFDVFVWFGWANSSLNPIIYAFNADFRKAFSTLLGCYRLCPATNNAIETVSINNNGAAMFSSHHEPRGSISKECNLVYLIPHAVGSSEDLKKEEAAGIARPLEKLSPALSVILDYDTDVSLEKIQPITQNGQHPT
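Inducible Hek293 Trex D1 cells (tetracycline, overnight, 30 C). Calcium dye 30–90 min RT. Antagonist mode: EC80 dopamine added after 180 s compound read.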
TRHR agonist: agonists of human TRH receptor | TRHR cells, calcium flux fluo-8, FDSS agonist mode | activation, % at 2 µM | hit rate 0.18% among 360,000 | AID 493084
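Agonist-mode FDSS calcium read (Ex 480/Em 530, 1 s cycles) in 1536-well TRHR cells with fluo-8 dye, after 10-cycle baseline and 23 nL compound addition; TRH at EC20 (10 nM final) added afterwards for the enhancer phase.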
D1 potentiator: potentiators of human D1 dopamine receptor; P21728; HEK293 TREx D1 cells, calcium flux, dopamine EC20 potentiation; potentiation, % at 10 µM; hit rate 0.036% among 360,000; in the data active means potentiation above about 30%
D1 agonist: human D1 receptor agonism | P21728 | HEK293 T-REx D1 cells, calcium flux, agonist mode | activation, % at 2 µM | hit rate 1% among 360,000
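Agonism was scored from calcium flux recorded over 180 s (1 read/s) after pintool compound addition, following a 10-cycle baseline. Cells were inducible force-coupled HEK293 TREx D1, plated overnight at 30 C and loaded with no-wash calcium dye.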
USP1 inh: blocks the human USP1/UAF1 deubiquitinase complex. hit rate 0.23% among 390,000. Potency, µM (top dose mostly 57.1 µM), hits mostly inhibitors. recombinant USP1/UAF1, Ub-Rhodamine cleavage fluorescence; active means well fitted inhibition curve with a large enough effect; further: nearly all actives have a fitted effect of over 60% in size
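In this screen, compounds sit with the deubiquitinase complex (1nM) for 15 min at room temperature before Ub-Rho is added at 150nM final. Fluorescence rise is then followed for 6 reads every 60 seconds.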
Of the large screens only hits and unclear results are named; the others gave an inactive call; ! = not active in a repeat. A selection: hits, their analogues and other compounds. The true share with any hit is near 4.4%. Unless noted, no stated cut-off is given here; in the data, active means activation above about 30%; inactive means the rest.

CC1(C)Cc2c(C#N)c(NCc3ccco3)nc(-c3ccco3)c2CO1	TRHR PAM 37
COc1ccc(Cl)cc1NC(=O)NCCn1c(=O)oc2ccc(C)cc21	none
COC(=O)C1=C(C)N(Cc2ccccc2)C(=NCc2cccc(Cl)c2)N[C@H]1c1cccc(F)c1	D1 agonist 32
O=C(Nc1ccc(Cc2ccncc2)cc1)c1cccs1	none
COc1cccc(CNCCSc2nnnn2C)c1OCc1ccc(Cl)cc1	none
CC(C)(C)OC(=O)N1CCC(c2c(C(=O)NCCN3CCCC3)cnn2-c2ccc(Cl)cc2)CC1	none
Cc1ccc(N(CC(=O)NCCc2ccc(Cl)cc2)S(=O)(=O)c2c(C)noc2C)cc1	D1 antagonist -34!
COC(=O)c1c(-c2cccs2)csc1NC(=O)c1ccc(C(C)(C)C)cc1	USP1 inh inconclusive
COc1ccc(NC(=O)Cn2cc(S(=O)(=O)Cc3ccccc3)c3ccccc32)c(OC)c1	D1 antagonist -32
COc1ccc(/C=C2\SC(c3ccc(C)cc3)=NC2=O)cc1OC	D1 agonist 53.4, USP1 inh 15.8µM
CCCOC(=O)CSc1nc(N)c(C#N)c(CC)c1C#N	D1 antagonist -40.3
O=C(c1ccco1)[C@@H]1[C@@H]2C(=O)N(c3ccc(F)cc3)C(=O)[C@@H]2C2c3ccccc3C=CN21 (some centres not stated)	none (no result: USP1 inh)
CCOC(=O)C1CCN(C(=O)c2[nH]c3ccc(OC)cc3c2C)CC1	D1 antagonist -67.3
COc1ccc(CNC(=O)COc2cc3c(c4oc(=O)cc(C)c24)CCC(C)(C)O3)cc1OC	D1 antagonist -31.3
Cc1ccc(SCC(=O)OCC(=O)N(C)CC(=O)Nc2ccc(F)cc2)cc1C	TRHR PAM 35, D1 agonist 53
O=C(NCC(c1cccnc1)N1CCc2ccccc21)c1cccc(Br)c1 (configuration not stated)	none
CCOCCc1nn2c(=O)cc(COC(=O)c3ccc(NC(=O)C4CCCCC4)cc3)nc2s1	none
O=C(c1cc2cc(F)ccc2[nH]1)N1CCCC(Nc2ccc(F)cc2)C1 (configuration not stated)	D1 antagonist -35.3
COc1ccc(CN(C)c2ccc(S(=O)(=O)N3CCN(C)CC3)cc2[N+](=O)[O-])cc1OC	D1 antagonist -46
Cc1cccc(NC(=O)CN2c3ccccc3S(=O)(=O)c3ccccc32)c1C	none
O=C(O)CSc1cc(NS(=O)(=O)c2cccc([N+](=O)[O-])c2)c2ccccc2c1O	USP1 inh 17.8µM
Cc1ccc(C(=O)OCC(=O)N(C)c2ccccc2)cc1C	none
C=CCc1ccccc1OCCSc1nc(-c2cccs2)nc2cc(=O)[nH]n12	none
CN(C)CCCN(C(=O)CCc1ccccc1)c1nc2c(F)cccc2s1	D1 agonist 35
CCCOc1ccc(C(=O)Nc2ccc(Cl)cn2)cc1	D1 antagonist -50
C=CCN=c1scc(C)n1/N=C/c1ccc(O)c(O)c1	D1 antagonist -50
Cc1cccc(Cn2cc(S(=O)(=O)c3ccccc3)c(=O)c3cc(F)c(N4CCOCC4)cc32)c1	TRHR PAM 38
Nc1c(Cl)cc(C2=NCCn3c2c2ccc([N+](=O)[O-])cc2[n+]3[O-])cc1Cl	D1 antagonist -32.9
CCOC(=O)c1ccc2c(c1)N(Cc1ccc(F)cc1Cl)C(=O)c1ccccc1S2(=O)=O	none
N=C1c2ccccc2CN1c1ccc(N2CCOCC2)c(S(=O)(=O)Nc2ccc(Cl)cc2)c1	D1 agonist 83 (no result: USP1 inh)
O=[S+]([O-])(c1ccc2nsnc2c1)N1CCN([S+](=O)([O-])c2c(F)cccc2F)CC1	none (no result: USP1 inh)
COCCCN=C1NN=C(c2cc(C)n(-c3ccccc3F)c2C)CS1	D1 antagonist -32, D1 agonist 33
Nc1c(-c2nc(-c3ccc4c(c3)OCO4)cs2)c2ccccn2c1C(=O)c1ccc(Cl)cc1	none
COc1ccc(Cn2c(CNS(=O)(=O)c3ccc(C)c(C)c3)nc3cccnc32)cc1	none
Cc1cc(F)ccc1-n1nnc(C(N)=O)c1C	none
Cc1csc(Sc2ccc([N+](=O)[O-])cc2C(=O)OCC(=O)NC2CCCC(C)C2C)n1 (configuration not stated)	D1 antagonist -31.9
Cc1ccccc1-n1sc2cc(F)ccc2c1=O	D1 agonist 31.6
CC(CCc1ccccc1)NC(=O)c1cccc([N+](=O)[O-])c1 (configuration not stated)	none
Nc1c(Cl)cc(C2=NCCn3nc4cc([N+](=O)[O-])ccc4c32)cc1Cl	none
CC1Cc2cc(S(=O)(=O)CCC(=O)Nc3ccc(F)cc3)ccc2N1C(=O)C1CC1 (configuration not stated)	none
O=[N+]([O-])c1cc(/C=N\O)ccc1Oc1ccc(F)cc1	D1 antagonist -53
Cc1ccc(Cl)cc1NC(=O)CSc1nc2c(c(=O)[nH]1)CN(Cc1ccccc1)CC2	D1 antagonist -81
CC(=O)Nc1ccc(NC(=O)C2CC(=O)N(c3ccccc3Cl)C2)cc1 (configuration not stated)	D1 antagonist -31
CCCNC(=O)COC(=O)c1cccnc1Nc1ccccc1F	D1 antagonist -32.5
COc1ccc(CNC(=S)Nc2cc(C)ccc2C)cc1	none
Fc1ccccc1Cn1c(-c2ccccc2)nc2ccccc21	none
CCOc1ccc2oc(=O)cc(CN3CCN(c4cc(C)ccc4C)CC3)c2c1	none
CCc1cccc(C)c1NC(=O)CSc1nc2ccccc2n1CC(=O)N(C)C	D1 antagonist -35.2
CCc1ccc2c(c1)c(=O)c(S(=O)(=O)c1ccccc1)cn2CC(=O)Nc1ccc(OC)cc1	none
Cc1ccc2[nH]c(O)c(N=NC(=O)CCc3ccccc3)c2c1Br	TRHR PAM 32.1
S=C(NCc1ccco1)N1CCOCC1	none
Nc1cc2nc3ccccc3oc-2cc1=O	D1 agonist 33
CCC(=O)N1c2ccccc2CC1C(=O)NCCCN1CCN(c2cccc(Cl)c2)CC1 (configuration not stated)	D1 antagonist -52.8
COc1cc(C)cc2oc(=O)c(CC(=O)NCCc3ccc(Cl)cc3)c(C)c12	none
COc1ccc(-c2[nH]c3ccccc3c2SCCNC(=O)c2ccc(S(=O)(=O)N(C)C)cc2)cc1	none
Cc1ccc(-n2nc(CO)c(C(=O)NC(C)c3ccccc3)n2)cc1C (configuration not stated)	none
COC(=O)C1=C(C)N(Cc2ccccc2)C(=NCc2ccc(OC)cc2)N[C@H]1c1cccc(F)c1	none
C=CCN1C(=O)/C(=C/c2ccc(OC(C)=O)c(OCC)c2[N+](=O)[O-])SC1=S	D1 antagonist -30.6, USP1 inh 14.1µM
Cc1nc2nc(SCC(=O)NCCc3ccc(Cl)cc3)nn2c(C)c1Cc1c(F)cccc1Cl	USP1 inh inconclusive
COc1ccccc1N=c1scc(-c2ccc(S(=O)(=O)N3CCCC3)cc2)n1C	D1 antagonist -34
CC1CCN(C(=O)Cn2c(=O)n(CCCCCC(=O)NCc3ccccc3Cl)c(=O)c3sccc32)CC1	none
